Source: PubChem
ANO1 activ – activates or potentiates the mouse TMEM16A chloride channel; Q8BHY3; B-score at 10 µM; AID 623877; HEK293 TMEM16A/YFP-H148Q/I152L, iodide quench fluorescence; active compounds read low; actives 0.3% (n = 340,000);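 active = fluorescence-ratio B-score plate-corrected deviation score at least 3 library SD below zero, with starting fluorescence score within 5 deviations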;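 note: channel opened by trigger with iodide after compound preincubation; score built on the fluorescence ratio of max minus min over baseline; more negative score means more quench and so TMEM16A activation or potentiation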
ANO1 block – inhibitors of mouse TMEM16A calcium-activated chloride channel; Q8BHY3; HEK293 TMEM16A/YFP iodide influx fluorescence, ionomycin; normalized B-score (activity score, 25-100; higher = stronger inhibition) at 10 µM; actives 1.2% (n = 310,000); AID 588511;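 active = ratio plate-corrected score three or more library SD toward inhibition, starting fluorescence score within five deviations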;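 note: score derived from kinetic fluorescence span divided by baseline fluorescence per well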
aSyn 5UTR inh – 5' untranslated region of α-synuclein, MLPCN primary screen. alpha-synuclein 5'UTR reporter, inhibitor activity. inhibition, % (tested at 7.5 µM). actives 0.82% (n = 300,000). AID 1813; in the data active = inhibition above about 60%; inconclusive = no clear call, values can overlap the other calls;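 note: H4 neuroglioblastoma cells stably carrying SNCA 5'UTR luciferase fusion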
KLF5 inhibitor – kruppel-like factor 5 inhibition; DLD-1 KLF5 promoter-luciferase reporter, luminescence; inhibition, % at 5 µM; actives 0.23% (n = 290,000);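 active = inhibition above a per-plate limit of that plate's mean compound inhibition plus 3 SD, cut at about 60% in these data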;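 note: higher means less KLF5 promoter-driven luciferase light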
Jurkat NFkB inh – lowers PMA/ionomycin-induced NF-kB signal in Jurkat cells; PMA/ionomycin-induced NF-kB luciferase reporter, luminescence; inhibition, % at 4 µM; actives 0.53% (n = 330,000); AID 435003; in the data active = inhibition above about 50%
697 NFkB inh – inhibitors of the PMA/ionomycin-induced NF-kB reporter in 697 B cells. 697 B-cell NF-kB luciferase reporter, 16 h. inhibition, % at 4 µM. actives 0.33% (n = 330,000). AID 435022; in the data active = inhibition above about 35%
697 NFkB conf – lowers PMA/ionomycin-induced NF-kB signal in 697 B cells; AID 449746; inhibition, % at 4 µM; shares compounds with 697 NFkB inh; 697 B-cell NF-kB luciferase, 16 h; actives 35% (n = 2,000); in the data active = inhibition mostly above about 28%, no sharp cut-off; inactive = mostly below about 22%
TMEM16A reconf – reconfirmed blocker of mouse TMEM16A calcium-activated chloride channel; inhibition, % at 10 µM; HEK293 TMEM16A/YFP-H148Q, iodide quench fluorescence; ionomycin added to raise cell calcium; AID 652189; shares compounds with ANO1 block; actives 39% (n = 2,300);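 active = mean duplicate percent inhibition, scaled so buffer wells are 0 and the reference blocker 100, over three buffer SD above buffer mean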
TMEM16A Ca cntr – alters calcium mobilization in TMEM16A HEK293 cells, counter-screen; shares compounds with ANO1 block; TMEM16A/YFP HEK293, Fluo4 calcium mobilization; calcium response (% of ionomycin), % at 10 µM; actives 2% (n = 2,300);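 active = duplicate-averaged calcium signal over 20% of the ionomycin maximum, relative to buffer baseline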;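 note: each well's signal is peak minus trough fluorescence divided by its pre-addition baseline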
Parental YFP cnt – counter-screen for TMEM16A inhibitors: effect in parental YFP-HEK293 cells; shares compounds with ANO1 block; iodide YFP quench, ionomycin; YFP ratio F(max-min)/F0 at 10 µM; 2,300 tested, under 10 active;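 active = yellow fluorescent protein signal ratio exceeding the buffer control mean by over 5 SD of those controls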;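 note: ratio is mean of duplicate wells from kinetic YFP trace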
ClC-1 rat inh – blocks the rat ClC-1 voltage-dependent chloride channel; CHO ClC-1-YFP, iodide influx fluorescence quench; iodide control reads 0, buffer control 100; shares compounds with ANO1 block; 2,300 tested, under 10 active; ratio percent, % at 10 µM;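 active = duplicate-mean ratio percent above the mean of iodide-only control wells, which defines zero, plus 5 of their SD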;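 note: higher percent means stronger block of ClC-1 iodide influx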
Target sequence (P35524 whole entry, looked up): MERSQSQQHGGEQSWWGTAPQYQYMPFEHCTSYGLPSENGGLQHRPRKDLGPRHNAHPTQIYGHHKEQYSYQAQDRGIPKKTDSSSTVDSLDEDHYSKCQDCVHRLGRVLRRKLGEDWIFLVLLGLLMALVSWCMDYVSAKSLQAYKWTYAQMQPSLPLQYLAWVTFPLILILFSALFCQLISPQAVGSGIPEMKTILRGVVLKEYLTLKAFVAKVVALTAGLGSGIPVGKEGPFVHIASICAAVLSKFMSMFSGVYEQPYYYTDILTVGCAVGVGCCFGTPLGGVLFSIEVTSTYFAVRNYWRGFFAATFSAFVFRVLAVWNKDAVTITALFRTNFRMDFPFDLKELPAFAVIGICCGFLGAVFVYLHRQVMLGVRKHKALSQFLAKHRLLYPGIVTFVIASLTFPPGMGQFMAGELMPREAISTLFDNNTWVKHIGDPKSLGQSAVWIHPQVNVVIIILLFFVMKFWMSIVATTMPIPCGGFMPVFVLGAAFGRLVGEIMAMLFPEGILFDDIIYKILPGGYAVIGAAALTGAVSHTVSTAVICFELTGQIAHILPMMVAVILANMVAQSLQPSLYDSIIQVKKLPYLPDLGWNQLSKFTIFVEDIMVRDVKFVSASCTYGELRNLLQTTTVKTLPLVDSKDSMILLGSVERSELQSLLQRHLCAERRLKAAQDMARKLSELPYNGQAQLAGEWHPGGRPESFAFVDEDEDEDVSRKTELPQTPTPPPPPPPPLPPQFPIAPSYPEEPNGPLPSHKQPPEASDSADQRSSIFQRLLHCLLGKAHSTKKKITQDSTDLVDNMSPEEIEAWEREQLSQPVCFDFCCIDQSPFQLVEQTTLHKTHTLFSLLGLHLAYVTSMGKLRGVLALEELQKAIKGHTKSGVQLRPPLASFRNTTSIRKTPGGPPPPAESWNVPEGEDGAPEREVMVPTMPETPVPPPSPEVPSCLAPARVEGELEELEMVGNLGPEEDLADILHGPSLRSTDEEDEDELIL
Large screens that a line does not name were inactive (follow-up assays come after a bar, where shown). Only some compounds are listed: those with a hit (about 2.5% of all), similar ones and a draw of the others.

COC(=O)C1C2C=CC3(CN(Cc4cccs4)C(=O)C13)O2 (configuration not stated)	none
Cc1cccc2cc3c(N)c(C(=O)Nc4ccc(N5CCOCC5)cc4)sc3nc12	none | TMEM16A reconf inactive | TMEM16A Ca cntr inactive | Parental YFP cnt inactive | ClC-1 rat inh inactive
CC(C)C[C@H](NC(=O)c1nc[nH]c1C(=O)N1CCN(C(=O)OC(C)(C)C)CC1)C(=O)OC(C)(C)C	none | 697 NFkB conf inactive
COc1ccc(-c2nnc(SCCC(=O)O)n2-c2ccccc2)cc1OC	none
Cc1cc(C)cc(NC(=O)c2nnn(Cc3cc(C)ccc3C)c2N)c1	ANO1 activ -4.57, ANO1 block 25, 697 NFkB inh 37.7 | 697 NFkB conf 28.5 | TMEM16A reconf 41.5% | TMEM16A Ca cntr inactive | Parental YFP cnt inactive | ClC-1 rat inh inactive
Cc1ccc(O)c(-c2cc(C(F)(F)F)[nH]n2)c1	ANO1 block 100, 697 NFkB inh 40.0 | 697 NFkB conf inactive | TMEM16A reconf 56.5% | TMEM16A Ca cntr inactive | Parental YFP cnt inactive | ClC-1 rat inh inactive
Cc1c(C(=O)NNC(=O)c2cccnc2)cccc1[N+](=O)[O-]	none (no result: ANO1 block, aSyn 5UTR inh, KLF5 inhibitor)
COC(=O)N=Nc1c(O)[nH]c2ccc(Br)cc12	none
Clc1ccc(-c2nc3n(n2)Cc2ccccc2-3)cc1	none | 697 NFkB conf inactive
Cc1csc(SCC(=O)c2cc(C)n(Cc3cccs3)c2C)n1	ANO1 block 100, aSyn 5UTR inh 73.0 | 697 NFkB conf inactive | TMEM16A reconf 16.5% | TMEM16A Ca cntr inactive | Parental YFP cnt inactive | ClC-1 rat inh inactive
Cc1ccnc(NC(=O)Nc2ccc3c(c2)N(C)C(=O)CS3)c1	none | 697 NFkB conf inactive
c1ccc(CCNc2ncnc3ccccc23)cc1	ANO1 block 25, 697 NFkB inh 49.1 | 697 NFkB conf 29.0 | TMEM16A reconf inactive | TMEM16A Ca cntr inactive | Parental YFP cnt inactive | ClC-1 rat inh inactive
O=S(=O)(NCc1ccncc1)c1ccc(Br)s1	ANO1 block 100, 697 NFkB inh 51.2 | 697 NFkB conf 44.8 | TMEM16A reconf inactive | TMEM16A Ca cntr inactive | Parental YFP cnt inactive | ClC-1 rat inh inactive
Cc1ccccc1-c1cc(C(=O)Nc2sc(C(=O)OC(C)C)c(C)c2C#N)c2ccccc2n1	ANO1 block 25, 697 NFkB inh 37.4 | 697 NFkB conf 43.5 | TMEM16A reconf 67.5% | TMEM16A Ca cntr inactive | Parental YFP cnt inactive | ClC-1 rat inh inactive
CC(=O)NNC(=O)c1[nH]c2ccc(Cl)cc2c1-c1ccccc1	none
C=CCn1c(C)cc(C(=O)CSc2nc3ccccc3[nH]2)c1C	ANO1 block 25, aSyn 5UTR inh inconclusive | 697 NFkB conf inactive | TMEM16A reconf 43.0% | TMEM16A Ca cntr inactive | Parental YFP cnt inactive | ClC-1 rat inh inactive
C=CC(=O)Nc1cccc(N(C)c2ccnc(Nc3ccc(N4CCN(C)CC4)cc3)n2)c1	none (no result: ANO1 block, aSyn 5UTR inh, KLF5 inhibitor, Jurkat NFkB inh, 697 NFkB inh)
COc1ccc(CN2CC(C(=O)NCc3ccccn3)CC2=O)cc1 (configuration not stated)	ANO1 block 100 | TMEM16A reconf inactive | TMEM16A Ca cntr inactive | Parental YFP cnt inactive | ClC-1 rat inh inactive
COc1ccc(NC(=O)CC(=O)Nc2ccc(OC)cc2)cc1	none (no result: KLF5 inhibitor)
O=C(Nc1ccc2oc(-c3ccccc3Cl)nc2c1)c1ncn[nH]1	none | 697 NFkB conf inactive
CC(NC(=O)c1ccccc1)C(=O)OCn1nnc2ccccc2c1=O (configuration not stated)	none (no result: ANO1 block, aSyn 5UTR inh, KLF5 inhibitor)
COC(=O)[C@]1(Cc2ccccc2)N[C@H](CN(C)C(=O)c2ccc(C)cc2)[C@@H]2C(=O)N(Cc3ccccc3)C(=O)[C@@H]21	none (no result: ANO1 activ, ANO1 block, aSyn 5UTR inh, KLF5 inhibitor)
Cc1ccc(CNC(=O)Cn2cnc(C(=O)Nc3ccc(C)c(C)c3)n2)o1	none (no result: ANO1 activ, ANO1 block, aSyn 5UTR inh, KLF5 inhibitor, Jurkat NFkB inh)
Cc1ccc(S(=O)(=O)N(C)c2ccc3c(ncn3C)c2[N+](=O)[O-])cc1	none (no result: KLF5 inhibitor)
COc1ccc(NC(=O)Cn2c3ccccc3c3nc4n(c(=O)c32)CCS4)cc1	none
CC(C)CCN(C(=S)Nc1cccc(C(F)(F)F)c1)C(C)c1ccccn1 (configuration not stated)	ANO1 block 25 | TMEM16A reconf inactive | TMEM16A Ca cntr inactive | Parental YFP cnt inactive | ClC-1 rat inh inactive
COc1ccc2cc(C(=O)NCCO)sc(=O)c2c1OC	ANO1 block 25 | TMEM16A reconf inactive | TMEM16A Ca cntr inactive | Parental YFP cnt inactive | ClC-1 rat inh inactive
CC1CN(S(=O)(=O)c2ccc(C(=O)Nc3nc(-c4cc5ccccc5o4)cs3)cc2)CC(C)O1 (configuration not stated)	ANO1 block 25, 697 NFkB inh 74.2 | 697 NFkB conf 51.4 | TMEM16A reconf inactive | TMEM16A Ca cntr inactive | Parental YFP cnt inactive | ClC-1 rat inh inactive
Cc1cc(C(=O)NC2CCCc3c2cnn3-c2cccc(C)c2C)no1 (configuration not stated)	ANO1 block 25 | 697 NFkB conf inactive | TMEM16A reconf inactive | TMEM16A Ca cntr inactive | Parental YFP cnt inactive | ClC-1 rat inh inactive
CC(C)=CCc1cc2c(=O)c3c(O)c4c(cc3oc2c(O)c1O)OC(C)C4(C)C (configuration not stated)	none (no result: ANO1 activ, KLF5 inhibitor)
CN1/C(=C/C(=O)COC(=O)CN2C(=O)C3CC=CCC3C2=O)C(C)(C)c2ccccc21 (configuration not stated)	none (no result: ANO1 block, aSyn 5UTR inh, KLF5 inhibitor, Jurkat NFkB inh, 697 NFkB inh)
CCOC(=O)N1CCN(Cc2nc(-c3cccc(C)c3)no2)CC1	ANO1 block 100 | TMEM16A reconf inactive | TMEM16A Ca cntr inactive | Parental YFP cnt inactive | ClC-1 rat inh inactive
O=C(CNS(=O)(=O)c1cccc(Cl)c1)Nc1ccc(-c2nc3ccccc3s2)cc1	none | 697 NFkB conf inactive
CCN(Cc1ccccc1)C(c1ccc(C)cc1)c1nnnn1C(C)(C)CC (configuration not stated)	ANO1 block 100 | TMEM16A reconf inactive | TMEM16A Ca cntr inactive | Parental YFP cnt inactive | ClC-1 rat inh inactive
Cc1ccc(C(=O)CSc2nnc(COc3cccc(C)c3)o2)cc1	ANO1 block 100, 697 NFkB inh 49.4 | 697 NFkB conf 56.9 | TMEM16A reconf inactive | TMEM16A Ca cntr inactive | Parental YFP cnt inactive | ClC-1 rat inh inactive
COc1cccc(OC)c1C(=O)Nc1cc(Cl)ccc1N1CCOCC1	697 NFkB inh 38.9 | 697 NFkB conf inactive | TMEM16A reconf inactive | TMEM16A Ca cntr inactive | Parental YFP cnt inactive | ClC-1 rat inh inactive
